PubChem BioAssay (NCATS)
Inconclusive results are not listed. Activity calls are given as the source filed them. Calls come from the whole dose curve; as a rule, active = well fitted cell-killing curve with a large enough effect; inconclusive = small, poorly fitted or top-dose-only effect, or effect the other way; inactive = flat fitted curve, though single readings scatter.

system: Tov112D; assay: Primary qHTS to identify gynecologic anti-cancer compounds using libraries of approved drugs and bioactive compounds (AID 1345084); details: Gynecologic cancer cell panel viability, ATPlite luminescence, 48 h; series mostly up to 57.5 µM; activity change, negative = cytotoxicity: at the top concentration; note: nearly all actives have a fitted effect of over 55% in size
Outline: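 48 h compound exposure at 37 C, 5% CO2; five-point qHTS. ATPlite luminescence readout of cell ATP.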
% is set by controls: 0 for no effect and ±100 for the full control effect.

Structure (SMILES)	activity change, negative = cytotoxicity
COC(=O)C1=C[C@@H](O)[C@@H](O)[C@H](O[C@@H]2O[C@H](COC(=O)/C=C/c3ccccc3)[C@@H](O)[C@H](O)[C@H]2O)C1	-1.01% [at 25.3 µM] (inactive)
CC1=C2C3OC(=O)C(C)C3(O)CCC2(C)CCC1=O (configuration not stated)	27% (inactive)
C=C(C)[C@@H]1CC[C@](C)(O)[C@@H](OC(=O)c2ccccc2)C1	13.5% (inactive)
C[C@@H]1O[C@@H](O[C@H]2[C@H](O)[C@@H](O)[C@H](OC[C@H]3O[C@@H](OC(=O)[C@]45CCC(C)(C)C[C@H]4C4=CCC6[C@@]7(C)C[C@H](O)[C@H](O[C@@H]8O[C@H](CO)[C@@H](O)[C@H](O)[C@H]8O)[C@@](C)(C(=O)O)C7CC[C@@]6(C)[C@]4(C)CC5)[C@H](O[C@@H]4O[C@H](CO)[C@@H](O)[C@H](O)[C@H]4O)[C@@H](O)[C@@H]3O)O[C@@H]2CO)[C@H](O)[C@H](O)[C@H]1O (some centres not stated)	5.3% [at 6.55 µM] (inactive)
C[C@@H]1O[C@@H](O[C@H]2[C@H](O[C@H]3CC[C@@]4(C)C(CC[C@]5(C)C4CC=C4[C@@H]6CC(C)(C)CC[C@]6(C(=O)O)CC[C@]45C)[C@]3(C)CO)OC[C@H](O)[C@@H]2O)[C@H](O)[C@H](O[C@@H]2OC[C@@H](O)[C@H](O)[C@H]2O)[C@H]1O (some centres not stated)	4.64% [at 11.6 µM] (inactive)
C=CCc1ccc(O[C@@H]2O[C@H](CO[C@@H]3O[C@H](CO)[C@@H](O)[C@H](O)[C@H]3O)[C@@H](O)[C@H](O)[C@H]2O)c(O)c1	-7.81% [at 25.3 µM] (inactive)
CC(=O)N[C@H]1[C@H](O[C@H]2CC[C@@]3(C)C(CC[C@]4(C)C3CC=C3C5CC(C)(C)CC[C@]5(C(=O)O)[C@H](O[C@@H]5O[C@H](CO)[C@@H](O)[C@H](O)[C@H]5O)C[C@]34C)C2(C)C)O[C@H](CO[C@@H]2OC[C@H](O)[C@H](O)[C@H]2O[C@@H]2OC[C@@H](O)[C@H](O)[C@H]2O)[C@@H](O)[C@@H]1O (some centres not stated)	6.55% [at 11.6 µM] (inactive)
